Measured values from PubChem BioAssay (NCATS).
Several values for one entry are separate records, joined by “and”; a condition that tells them apart may be missing. Equal values may be shown once. Records with an inconclusive call do not appear. Where a structure was tested more than once in an assay, its records may differ in their call. Activity calls are given as the source filed them. Calls follow the shape of the dose curve; as a rule, active = well fitted inhibition curve with a large enough effect; inconclusive = small, poorly fitted or top-dose-only effect; inactive = no such curve, though single readings can be large or run the other way.

Assay: Primary qHTS for inhibitors of nuclear receptor binding SET domain protein 2 (NSD2) in an RCH-ACV wild type WT cells (2C) (AID 1645877); also: nearly all actives have a fitted effect of over 70% in size
Details: RCH-ACV (leukaemia line) NSD2 WT (2C) viability, CellTiter-Glo, 72 h; series mostly up to 44.9 µM; activity change, negative = cell killing: at the top concentration
Description: Assay Provider: Jonathan D. Licht, MD
University of Florida College of Medicine, Gainesville, FL
Mutations in epigenetic regulators are common in relapsed pediatric acute lymphoblastic leukemia (ALL). Here, we uncovered the mechanism underlying the relapse of ALL driven by an activating mutation of the NSD2 histone methyltransferase (p.E1099K). […] Correction of this mutation restored glucocorticoid sensitivity. The transcriptional response to glucocorticoids was blocked in NSD2 mutant cells due to depressed glucocorticoid receptor (GR) levels and the failure of glucocorticoids to autoactivate GR expression. […] Pre-treatment of NSD2 p.E1099K cell lines and PDX samples with PRC2 inhibitors reversed glucocorticoid resistance in vitro and in vivo.
High-throughput drug screening of isogenic RCH-ACV cell lines was performed at the National Center for Advancing Translational Science (NCATS), National Institutes of Health as previously described (1). Briefly, isogenic RCH-ACV NSD2 p.E1099K mutant (9B) and WT cells (2C) were plated at 500 cells/well in a 1536-well plate with a 72-hour incubation with compounds prior to addition of CellTiter-Glo to assess cell viability. NCATS libraries screened include: NPC, MIPE 5.0, Kinase and NPACT. To determine compound activity in the qHTS assay, the concentration-response data for each sample was plotted and modeled by a four-parameter logistic fit yielding IC50 and efficacy (maximal response) values. The area under the curve (AUC) of the dose-response curve ensures both efficacy (magnitude of cell killing) and potency (concentration that elicits cell killing) are accounted for in the analysis of activity.
1. Tobie D Lee, Olivia W Lee, Kyle R Brimacombe, Lu Chen, Rajarshi Guha, Sabrina Lusvarghi, Bethilehem G Tebase, Carleen Klumpp-Thomas, Robert W Robey, Suresh V Ambudkar, Min Shen, Michael M Gottesman, Matthew D Hall. A High-Throughput Screen of a Library of Therapeutics Identifies Cytotoxic Substrates of P-glycoprotein. Mol Pharmacol. 2019, Nov;96(5):629-640.
% is scaled to controls: 0 for no effect and ±100 for the full control effect; potency is read from the fitted curve at half-maximal effect.

Structure (SMILES)	outcome	Potency	activity change, negative = cell killing
COC(=O)c1ccc(OC)cc1O[C@@H]1O[C@H](CO[C@@H]2OC[C@@H](O)[C@H](O)[C@H]2O)[C@@H](O)[C@H](O)[C@H]1O	inactive [at 17.3 µM]	–	–
COc1cccc2c1c(O)c(C(=O)N(C)c1ccc(C(F)(F)F)cc1)c(=O)n2C	–	inactive	–
COc1cc(CC2COC(c3ccc(OC4OC(CO)C(O)C(O)C4O)c(OC)c3)C2CO)ccc1O (stereo not given)	inactive [at 17.3 µM]	–	–
CC(CC(C)O[C@@H]1O[C@H](CO)[C@@H](O)[C@H](O)[C@H]1O)OC(=O)/C=C/c1ccc(O)cc1 (stereo not given in full)	–	–	-14.1% [at 17.3 µM] (inactive)
COC(=O)C1=COC(OC2OC(CO)C(O)C(O)C2O)C2C(COC(=O)/C=C/c3ccc(O)cc3)C(O)C(O)C12 (stereo not given)	–	–	-1.2% [at 17.3 µM] (inactive)
CC(C)(CC(=O)N1CCCC1)NCC(=O)N1C[C@@H](F)C[C@H]1C#N	–	–	4.14% (inactive)
O=S(=O)(O)c1ccc(Nc2ncnc3c2ncn3[C@@H]2O[C@H](CO)[C@@H](O)[C@H]2O)cc1	–	–	1.85% (inactive)
CC(C)(OC1OC(CO)C(O)C(O)C1O)C1CCC(O)(CO)C2CC(=O)C(C)(O)C2C1 (stereo not given)	inactive [at 17.3 µM]	–	–
O=C(O)/C=C/c1ccc(O[C@@H]2O[C@H](CO)[C@@H](O)[C@H](O)[C@H]2O)cc1	inactive	–	–
COc1cc(C)c(C(=O)NC2C(C)OC(OC3CCC(C)C4C3C=C(C)C3/C(C)=C\CC/C(C)=C/C5(C)C=C(C(=O)O)C(C)CC56OC(=O)/C(=C(\O)C34C)C6=O)C(O)C2(C)O)c(O)c1 (stereo not given)	inactive [at 9.23 µM]	–	–
O=C(OC1C=C(CO)C2C(OC3OC(CO)C(O)C(O)C3O)OC=CC12O)c1ccc(O)cc1 (stereo not given)	–	–	-24.1% [at 17.3 µM] (inactive)
CC(=O)O[C@@H]1[C@H](O[C@@H]2OC[C@](O)(CO)[C@H]2O)[C@@H](O[C@@H]2O[C@@H](C)[C@H](O)[C@@H](O[C@@H]3O[C@H](CO)[C@@H](O)[C@H](O)[C@H]3O)[C@H]2O)[C@H](OC(=O)[C@]23CCC(C)(C)C[C@H]2C2=CCC4[C@@]5(C)C[C@H](O)[C@H](O[C@@H]6O[C@H](C(=O)O)[C@@H](O)[C@H](O)[C@H]6O)[C@@](C)(C(=O)O)C5CC[C@@]4(C)[C@]2(C)CC3)O[C@@H]1C (stereo not given in full)	inactive [at 9.23 µM]	–	–
CNc1nc(C)nc(N[C@H]2CCC[C@@H](C(=O)NCc3ccc(C#N)cc3C(F)(F)F)C2)n1	–	–	-2.51% (inactive)
C=CC(C)(O)CC/C=C(\C)C(=O)O[C@@H]1[C@@H](O)[C@H](OC(C)(C=C)CC/C=C(\C)C(=O)O)O[C@H](CO)[C@H]1OC(=O)/C(C)=C/CCC(C)(O)C=C (stereo not given in full)	–	–	-6.36% [at 17.3 µM] (inactive)
Cc1noc2c1-c1ccccc1C(c1ccc(Cl)cc1)=N[C@H]2CC(N)=O	–	inactive and 525 nM (active)	–
O=C(O)Cn1nnc(-c2ccc(CN(CCCCOc3ccc(CN4CCCC4)cc3)CCc3ccccc3)cc2)n1	–	–	-8.41% (inactive)
C/C(=C\CO)CC/C=C(\C)C(=O)O[C@@H]1O[C@H](CO)[C@@H](O)[C@H](O)[C@H]1O	–	–	4.72% (inactive)
CC(C)=CCC[C@@](C)(O)[C@H]1CC[C@]2(C)[C@@H]1[C@H](O)CC1[C@@]3(C)CC[C@H](O[C@@H]4O[C@H](CO)[C@@H](O)[C@H](O)[C@H]4O[C@@H]4O[C@H](CO)[C@@H](O)[C@H](O)[C@H]4O)C(C)(C)[C@@H]3CC[C@]12C (stereo not given in full)	inactive [at 17.3 µM]	–	–
CC1C2=CC(=O)OC2(O)CC2C1CCC1C(C)(C)CCC(O)C21C (stereo not given)	–	8.98 µM (active)	–
O=C(O)CCc1c(C(=O)O)[nH]c2cc(Cl)cc(Cl)c12	–	–	-0.322% [at 17.3 µM] (inactive)

Structure (SMILES)	outcome	Potency	activity change, negative = cell killing
COC(=O)C(CC1CCCC1)c1ccc(S(C)(=O)=O)cc1 (stereo not given)	–	–	-14.3% (inactive)
C[C@@H]1C[C@@H](O)[C@@]23CO[C@]2(CO)CCC[C@@H]3[C@@]12C[C@@H](c1ccoc1)OC2=O	–	–	-0.821% (inactive)
CC1CC(=O)[C@]2(O)C(C(=O)OCCc3ccc(O)cc3)=CO[C@@H](O[C@@H]3O[C@H](CO)[C@@H](O)[C@H](O)[C@H]3O)[C@H]12 (stereo not given in full)	–	–	-0.462% [at 17.3 µM] (inactive)
O=C(O)c1ccnc2cc(-c3nc4ccccc4n3CCN3CCCCC3)sc12	–	–	-15.9% (inactive)
CC1(C)CC[C@]2(C(=O)O)CC[C@]3(C)C(=CCC4[C@@]5(C)C[C@H](O)[C@H](O[C@@H]6O[C@H](CO)[C@@H](O)[C@H](O)[C@H]6O)[C@@](C)(CO)C5[C@H](O)C[C@]43C)[C@@H]2C1 (stereo not given in full)	–	–	-34.1% [at 17.3 µM] (inactive)
O=C(/C=C/c1ccc(O)cc1)O[C@@H]1C[C@@](O)(C(=O)O)C[C@@H](O)[C@@H]1O	inactive	–	–
COC(=O)C1=C[C@@H](O)[C@@H](O)[C@H](O[C@@H]2O[C@H](CO)[C@@H](O)[C@H](O)[C@H]2OC(=O)/C=C/c2ccccc2)C1	–	–	0.511% [at 17.3 µM] (inactive)
O=C(O)/C=C/c1ccc2occc2c1O[C@@H]1O[C@H](CO)[C@@H](O)[C@H](O)[C@H]1O	–	–	3.88% (inactive)
COC(=O)C(CC1(O)c2ccccc2N2C(=O)C(C)(C)N(O)C21)n1cnc2ccccc2c1=O (stereo not given)	–	–	-8.15% [at 17.3 µM] (inactive)
CC1(C)CC[C@]2(C(=O)O[C@@H]3O[C@H](CO[C@@H]4O[C@H](CO)[C@@H](O)[C@H](O)[C@H]4O)[C@@H](O)[C@H](O[C@@H]4O[C@H](CO)[C@@H](O)[C@H](O)[C@H]4O)[C@H]3O)CC[C@]3(C)C(=CCC4[C@@]5(C)CC[C@H](O[C@@H]6OC[C@@H](O)[C@H](O)[C@H]6O)[C@@](C)(C(=O)O)C5CC[C@]43C)[C@@H]2C1 (stereo not given in full)	inactive [at 9.23 µM]	–	–
CC1=C[C@H](O)[C@H]2C(C)(C)CCC[C@]2(C)[C@@]1(O)CO	inactive	–	–
Cc1ncc([N+](=O)[O-])n1C[C@H](O)CN1CCOCC1	–	–	-7.23% (inactive)
COc1c(-c2ccc(O)cc2)cc(OC)c2c1oc1cc(O)c(OC3OC(CO)C(O)C3O)cc12 (stereo not given)	–	–	-18.8% [at 17.3 µM] (inactive)
CC1=C(CO)CC(C(C)C2CCC3C4CC=C5CC(OC6OC(COC7OC(CO)C(O)C(O)C7O)C(O)C(O)C6O)CC(O)C5(C)C4CCC23C)OC1=O (stereo not given)	–	–	-3.44% [at 17.3 µM] (inactive)
O=C(O)c1cc(C(F)(F)F)ccc1N1CC[C@H](OCc2ccccn2)C1	–	–	-32% (inactive)
C=C1C[C@]23C[C@@]1(O)CC[C@H]2[C@@]12C=C[C@H](O)[C@@](C)(C(=O)O1)[C@H]2[C@@H]3C(=O)O	–	–	-3.08% (inactive)
COc1cc(C2Oc3c(OC)cc(CCCO)cc3C2CO)ccc1O (stereo not given)	–	–	0.834% (inactive)
FC(F)(F)c1nnc2c(Sc3ccccc3)nc3ccc(Cl)cc3n12	–	3.65 µM (active)	–
CC1=C2CC(C)(C)CC2C(O)C2=C(C1)C(=O)OC2O (stereo not given)	–	–	-25.3% (inactive)
CC(C)c1ccc2c(c1)CCC1[C@](C)(C(=O)O)CCC[C@]21C (stereo not given in full)	–	–	-19.6% (inactive)
